Arbovirus anti – antivirals against arbovirus infection | arbovirus infection cell-based antiviral screen | inhibition, % at 10 µM | 200,000 compounds, 0.37% hits; in the data active = inhibition above about 30%
Hsp70 act – switches on Hsp70 transcription; HeLa Hsp70 promoter luciferase reporter, luminescence; scaled: vehicle 0, proteasome-inhibitor control 100%; activation, % at 10 µM; 200,000 compounds, 0.04% hits;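 active = activation above the mean across all tested compounds plus 3 SD, cutoff set per campaign, cut at about 5.5% in these data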
Wee1 stabilizer – blocks degradation of human Wee1 kinase. P30291. HeLa Luc-Wee1K328M stability, luciferase luminescence; 100% = proteasome inhibitor MG132 effect. reporter increase, % at 5 µM. 220,000 compounds, 1.2% hits. AID 1321;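 active = activation above the mean of all tested compounds plus 3 SD, set per screening run, cut at about 8.8% in these data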;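 also: cells exposed to compound for 20 h before luminescence read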
PKD1 kinase inh – inhibitors of human PKD1 kinase; Q15139; PKD1 kinase fluorescence polarization assay; inhibition, % (no concentration beside the values); 200,000 compounds, 0.056% hits; in the data active = inhibition above about 50%
Target sequence (Q15139 whole entry, looked up): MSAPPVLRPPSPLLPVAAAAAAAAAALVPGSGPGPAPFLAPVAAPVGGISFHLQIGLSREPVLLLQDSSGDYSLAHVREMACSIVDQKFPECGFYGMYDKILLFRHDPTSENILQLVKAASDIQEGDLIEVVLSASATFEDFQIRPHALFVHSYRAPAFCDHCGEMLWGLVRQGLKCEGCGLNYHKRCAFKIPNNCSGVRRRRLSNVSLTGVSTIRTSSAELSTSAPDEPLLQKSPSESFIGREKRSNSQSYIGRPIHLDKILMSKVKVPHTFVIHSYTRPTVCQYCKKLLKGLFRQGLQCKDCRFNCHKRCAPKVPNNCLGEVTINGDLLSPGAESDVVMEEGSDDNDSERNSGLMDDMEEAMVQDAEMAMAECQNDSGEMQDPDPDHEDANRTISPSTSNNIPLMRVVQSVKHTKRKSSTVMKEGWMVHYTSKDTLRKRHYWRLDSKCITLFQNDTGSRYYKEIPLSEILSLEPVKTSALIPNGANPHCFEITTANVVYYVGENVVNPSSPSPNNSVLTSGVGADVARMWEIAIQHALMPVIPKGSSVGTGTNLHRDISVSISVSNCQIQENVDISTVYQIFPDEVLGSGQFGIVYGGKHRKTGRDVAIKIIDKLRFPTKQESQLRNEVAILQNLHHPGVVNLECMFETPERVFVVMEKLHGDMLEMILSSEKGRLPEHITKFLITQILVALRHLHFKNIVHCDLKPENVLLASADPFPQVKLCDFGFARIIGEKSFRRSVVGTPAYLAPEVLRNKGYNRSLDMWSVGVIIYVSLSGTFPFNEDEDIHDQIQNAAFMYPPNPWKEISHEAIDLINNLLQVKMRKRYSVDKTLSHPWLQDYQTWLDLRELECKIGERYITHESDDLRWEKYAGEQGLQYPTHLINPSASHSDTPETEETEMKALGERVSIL
HMGR II inh – blocks class II HMG-CoA reductase of Enterococcus faecalis. 190,000 compounds, 0.41% hits. inhibition, % at 10 µM. purified E. faecalis HMGR, NADPH absorbance 340 nm kinetic;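 active = inhibition above a set limit, the median over all tested compounds plus 3 SD, cut at about 9.5% in these data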;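 also: enzyme runs in reverse so mevalonate oxidation gives rising NADPH absorbance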
Wee1 stab conf – confirmation of human Wee1 degradation inhibitors | activation, % at 5 µM | AID 1410 | HeLa Luc-Wee1K328M degradation, luminescence; vehicle 0%, proteasome-blocked wells 100% | 1,100 compounds, 4% hits | shares compounds with Wee1 stabilizer; in the data active = activation above about 8.9%
Of the large screens only hits and unclear results are named; the others gave an inactive call (follow-up assays come after a bar, where shown). Rows were chosen to be rich in hits. Some 2% of all compounds tested hit in one or more screens of this group.

CSc1nc(N2CCN(C)CC2)c2ccccc2n1	Wee1 stabilizer 15 | Wee1 stab conf inactive
CC(Cc1ccccc1)NC(N)=O (centres undefined)	none (no result: Arbovirus anti, Hsp70 act, PKD1 kinase inh, HMGR II inh)
O=[N+]([O-])/C(Cl)=C1\NCCN1Cc1ccc(Cl)nc1	HMGR II inh 14
CCCC12CN3CCN(CC(C3)/C1=N\NC(=O)c1ccncc1)C2	none
COc1ccccc1-n1c(O)c(/C=N/NC(=S)Nc2ccccc2)c(=O)[nH]c1=S	none (no result: Arbovirus anti, Hsp70 act, PKD1 kinase inh, HMGR II inh)
Nc1ccccc1C(=O)OCC(=O)Nc1ccc(Br)cc1F	none
CCN(CC)C(=O)c1ccc(NC(=O)c2cccc(F)c2)cc1	Wee1 stabilizer 8.8
CC(C)COP(=O)(OCC(C)C)C(O)c1cccnc1 (centres undefined)	none
Cc1ccc(CC2C(=O)N(C)C(=O)N(C)C2=O)s1	Arbovirus anti 81
O=C(c1ccc2c(c1)OCO2)C1CCCN(CC2CCCCC2)C1 (centres undefined)	none
O=C1NC(=O)C(CCc2ccncc2)(CCc2ccncc2)C(=O)N1Cc1ccccc1	none
O=C(N/N=C/c1c(O)n(Cc2ccccc2)c(=O)[nH]c1=O)c1ccccc1O	Arbovirus anti 58
CCCCN1C(=O)C(C2c3ccccc3C(=O)N2Cc2ccccc2)C(=O)NC1=S (centres undefined)	Wee1 stabilizer 9.9
C[C@H]1CC[C@@]2(C)[C@@H](CC[C@@H]3[C@@H]2CC[C@]2(C)[C@@H](O)CC[C@@H]32)C1	none (no result: Arbovirus anti, Hsp70 act, PKD1 kinase inh, HMGR II inh)
Nc1cc(Cl)c2nonc2c1[N+](=O)[O-]	none
COc1ccccc1CN1CCN(C(=O)COc2ccccc2)CC1	none
O=C(c1cc(F)ccc1F)C1CCCN(CCCc2ccccc2)C1 (centres undefined)	HMGR II inh 9.6
CN1CCN(c2ncc(C=O)s2)CC1	none
O=C(N/N=C/c1c(O)n(CCc2ccccc2)c(=O)[nH]c1=O)c1ccncc1	Arbovirus anti 32
O=P(c1ccccc1)(c1nc2ccccc2s1)N1CCOCC1 (centres undefined)	none
Cc1[nH]c2ccccc2c1C1=CCNCC1	Arbovirus anti 46
CC1CC(OC(=O)c2ccccc2)CC(C)N1C (centres undefined)	none
CC(C)(C)NC(=O)C1CC2CCCCC2CN1 (centres undefined)	none
O=C1NC(=O)N(c2cccc(Cl)c2)C(=O)/C1=C\c1ccc(Sc2nc3ccccc3[nH]2)o1	Wee1 stabilizer 11
O=C1NC(=O)N(c2ccccc2F)C(=O)/C1=C/c1ccc(Sc2nc3ccccc3[nH]2)o1	none
COc1cc(/C=C/C(=O)c2c(O)n(CCc3ccccc3)c(=O)[nH]c2=O)ccc1O	Arbovirus anti 46
O=C(C(=O)N1CCOCC1)c1cn(Cc2ccccc2Cl)c2ccccc12	none
O=C(CN1CC=C(c2ccccc2)CC1)Nc1cc(Cl)ccc1Cl	none
NC1=NC(=O)C(c2ccccc2)O1 (centres undefined)	Wee1 stabilizer 10 (no result: PKD1 kinase inh)
CC(Cc1ccccc1)NC(=O)Cc1ccc(N(C)C)cc1 (centres undefined)	HMGR II inh 11
CCN1CCN(C(=O)Cc2ccccc2OC)CC1	HMGR II inh 14
Cc1cccc(CN2CCCC(C(=O)c3ccc4c(c3)OCO4)C2)n1 (centres undefined)	none
CN1C2CCC1CC(OC(=O)c1ccc([N+](=O)[O-])cc1)C2 (centres undefined)	Wee1 stabilizer 13 | Wee1 stab conf inactive
COc1ccc(C(=O)C2CCCN(Cc3cnc(C)s3)C2)c(OC)c1 (centres undefined)	HMGR II inh 16
CC(=NCc1ccco1)c1c(O)n(-c2ccccc2C)c(=O)[nH]c1=O	none (no result: Arbovirus anti, Hsp70 act, PKD1 kinase inh, HMGR II inh)
COc1ccc(-c2cc(=O)c3c(OC)c(OC)c(OC)cc3o2)cc1	Wee1 stabilizer 9.3
CC(C)CCOC(=O)c1c(N)n(CC2CCCO2)c2nc3ccccc3nc12 (centres undefined)	Wee1 stabilizer 10
Cc1ccc(-n2c(O)c(/C=N/c3ncc(Br)cc3Br)c(=O)[nH]c2=O)cc1	HMGR II inh 10.0
Cc1c2cnn(CC(=O)N3CCC4(CC3)OCCO4)c(=O)c2c(C)n1Cc1ccccc1F	HMGR II inh 12
CC(C)OC(=O)c1c(N)n(CC2CCCO2)c2nc3ccccc3nc12 (centres undefined)	none
Cc1ccc(S(=O)(=O)N2CCCCC2)cc1NC(=O)CN1CC=C(c2ccccc2)CC1	Wee1 stabilizer 9.2
O=C(N/N=C/c1c(O)n(Cc2ccc(F)cc2)c(=O)[nH]c1=O)c1ccccc1O	Arbovirus anti 55
CCN1CCN(c2nc3ccccc3s2)CC1	Wee1 stabilizer 15 | Wee1 stab conf inactive
CN[C@@H]1C[C@@H](c2ccc(Cl)c(Cl)c2)c2ccccc21	none (no result: PKD1 kinase inh)
Cc1ccc2ccccc2c1NC(=O)CNC1CCCCC1	Wee1 stabilizer 10
CCCCCn1c(=O)c(C(=O)Nc2nc3ccccc3[nH]2)c(O)c2ccccc21	Wee1 stabilizer 10 (no result: Arbovirus anti, Hsp70 act, PKD1 kinase inh, HMGR II inh)
COc1ccc(CN2C(=O)NC(=O)/C(=C\c3ccco3)C2=O)cc1	HMGR II inh 12
CCOC(=O)c1nsnc1NCCCl	none
O=C1NC(=O)C(=Cc2ccc(Oc3ccc([N+](=O)[O-])cc3)cc2)C(=O)N1	none
O=c1c2ccccc2nc(/C=C/c2ccc(O)cc2)n1-c1cccc(O)c1	Wee1 stabilizer 12 | Wee1 stab conf inactive
CNC(C(=O)c1ccccc1)C(OC)c1cccc([N+](=O)[O-])c1 (centres undefined)	none (no result: Arbovirus anti, Hsp70 act, PKD1 kinase inh, HMGR II inh)
O=C(c1cc(F)ccc1F)C1CCCN(Cc2cccc(Cl)c2)C1 (centres undefined)	none
COc1cc(C=C2C(=O)NC(=O)NC2=O)ccc1OCc1ccc([N+](=O)[O-])cc1	Wee1 stabilizer 12
COc1ccc(CN2C(=O)NC(=O)/C(=C\c3cc(OC)c(OC)c(OC)c3)C2=O)cc1	none
CSc1nnc(OC(=O)N(C)C)n1-c1ccc(Cl)cc1	none (no result: Arbovirus anti, Hsp70 act, PKD1 kinase inh, HMGR II inh)
O=C(O)c1nonc1-c1nonc1C(=O)O	Wee1 stabilizer 18
CN(C(=O)Oc1ccc(C(C)(C)C)cc1)c1ccccc1	none
Cc1ccc(-n2c(/C=C/c3ccc4c(c3)OCO4)nc3ccccc3c2=O)cc1	Wee1 stabilizer 11 | Wee1 stab conf inactive
c1ccc2c(CN3CCN(C4CCCCC4)CC3)c[nH]c2c1	Wee1 stabilizer 11
Cc1ccsc1C(=O)C1CCCN(Cc2c(C)nn(C(C)C)c2C)C1 (centres undefined)	none
O=[N+]([O-])/C=C1/NCCN1Cc1ccc(Cl)nc1	none
COc1ccc(-c2cc(=Nc3ccccc3)c3cc(C)ccc3o2)cc1	none
O=C(C(=O)N1CCOCC1)c1cn(Cc2ccc(F)cc2)c2ccccc12	Wee1 stabilizer 12 (no result: Arbovirus anti, Hsp70 act, PKD1 kinase inh, HMGR II inh) | Wee1 stab conf inactive
c1ccc2c(CN3CCCCCCC3)c[nH]c2c1	none
